This is a sample that favours compounds with a hit; in the whole collection about 4% have one here.
TSHR ag = qHTS Assay for Agonists of the Thyroid Stimulating Hormone Receptor; actives 0.48% (n = 73,000); Potency, µM (titrated, usually from 57.1 µM), for the others: at the highest dose activation, hits mostly activators; HEK293-CNG-TSHR cells (CNG channel as cAMP sensor), membrane potential dye, cAMP; active = well fitted activation curve with a large enough effect in the main read-out, with a control signal flat, not every such curve was filed as active; inconclusive = small, poorly fitted or top-dose-only effect, or a change in a side signal; inactive = no such curve, though single readings can be large or run the other way; % of control where 0% means no effect;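 also: the control signal comes from parental cells without the receptor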
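HEK 293 cells stably expressing TSHR and a modified CNG channel, with CNG-only parental cells as counterscreen, were preloaded 60 min at room temperature with membrane potential dye containing 100 uM RO 20-1724. Compound exposure was 30 min, and depolarization was read as fluorescence at 590 nm.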
Caspase-7 inhib = qHTS Assay for Allosteric/Competitive Inhibitors of Caspase-7; recombinant caspase-7, Ac-DEVD-AFC fluorescence rate; Potency, µM (series often up to 57.5 µM), for the others: top-dose activity change, negative = inhibition, usual class: inhibitors; AID 889, 2007; actives 0.02% (n = 75,000); P55210; active = well fitted inhibition curve with a large enough effect in the main read-out, with a control signal flat, not every such curve was filed as active; inconclusive = small, poorly fitted or top-dose-only effect, or a change in a side signal; also: % of control where 0% means no effect
Target sequence (P55210 24-198 limits assumed): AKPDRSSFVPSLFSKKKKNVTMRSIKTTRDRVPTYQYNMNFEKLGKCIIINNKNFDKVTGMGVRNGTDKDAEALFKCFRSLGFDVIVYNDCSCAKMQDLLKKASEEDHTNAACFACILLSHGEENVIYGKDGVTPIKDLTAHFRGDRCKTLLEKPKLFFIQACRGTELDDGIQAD
Target sequence (P55210 207-303 limits assumed): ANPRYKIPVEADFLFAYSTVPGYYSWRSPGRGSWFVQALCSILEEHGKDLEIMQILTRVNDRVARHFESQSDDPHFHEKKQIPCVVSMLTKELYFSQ
Casp1 inh = qHTS Assay for Allosteric/Competitive Inhibitors of Caspase-1 | actives 0.03% (n = 75,000) | Caspase-1 enzyme, Ac-WEHD-AFC fluorogenic rate | AID 900, 2007 | P29466 | Potency, µM (doses to about 57.5 µM), without a hit: at the highest dose activity change, negative = inhibition, usual class: inhibitors;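 also: plate controls were vehicle for no effect and no substrate for full effect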
Target sequence (P29466 120-297 limits assumed): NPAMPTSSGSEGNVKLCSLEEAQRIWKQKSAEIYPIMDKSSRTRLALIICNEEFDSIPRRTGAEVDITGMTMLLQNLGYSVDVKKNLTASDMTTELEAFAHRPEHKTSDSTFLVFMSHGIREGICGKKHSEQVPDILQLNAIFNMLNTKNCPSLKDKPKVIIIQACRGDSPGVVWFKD
Target sequence (P29466 317-404 limits assumed): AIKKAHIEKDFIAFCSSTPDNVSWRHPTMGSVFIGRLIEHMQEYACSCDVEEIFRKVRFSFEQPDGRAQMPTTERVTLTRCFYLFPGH
HEK293 cAMP ctrl = qHTS Assay for Agonists of the Thyroid Stimulating Hormone Receptor: Activators of Intracellular cAMP Concentrations in Parental HEK 293; actives 2.5% (n = 73,000); AID 938, 2007; parental HEK293 CNG cAMP sensor, membrane potential fluorescence; Potency, µM (highest dose often 57.1 µM), for the others: at the highest dose activation, usual class: activators; also: % of control where 0% means no effect; nearly all actives have a fitted effect of over 55% in size
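Parental HEK 293 cells stably expressing a cAMP-gated CNG channel were loaded with membrane potential dye containing 100 uM RO 20-1724 for 60 min. Compound added for 30 min; depolarization read as fluorescence intensity at 590 nm.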
GBA activity = Glucocerebrosidase; AID 360, 2006; purified enzyme, resorufin glucoside fluorescence (screen aimed at inhibitors), 20 min; actives 1.1% (n = 48,000); Lysosomal acid glucosylceramidase (Homo sapiens), P04062; Potency, µM; in the data active = potency below about 15 µM; inconclusive = mostly about 16 µM to 33 µM;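 also: the screen sought inhibitors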
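Normal human glucocerebrosidase (0.2 nM final) was assayed with resorufin β-D-glucopyranoside (30 uM final) in 50mM citric acid/KH2PO4, 10mM sodium taurocholate, 0.01% tween-20, pH 5.9. Compounds were titrated; fluorescence (Ex 548, Em 600) read after 20 min at RT.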
Bst PK mod = Pyruvate Kinase. purified pyruvate kinase, luminescence ATP production; ribose 5-phosphate activator present at AC10. Potency, µM. actives 1.2% (n = 51,000). AID 361, 2006; in the data active = potency below about 11 µM; inconclusive = mostly about 12 µM to 25 µM;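 the screen sought inhibitors and activators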;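 also: scaled between full activation by ribose 5 phosphate and full inhibition by luteolin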
Numbers without * were called inactive; i = inactive; ? = inconclusive; · = no result shown; [ ] = dose if it differs, or a comment. Unless noted, calls follow the shape of the dose curve; as a rule, active = well fitted curve in the direction sought with a large enough effect; inconclusive = small, poorly fitted or top-dose-only effect, or another doubt; inactive = no such curve, though single readings can be large; an effect the other way counts as inactive or inconclusive. Potency is read from the fitted curve at half-maximal effect.

SMILES	TSHR ag	Caspase-7 inhib	Casp1 inh	HEK293 cAMP ctrl	GBA activity	Bst PK mod
COc1ccc(-n2nnnc2-c2cccc(OC)c2)cc1	?	-0.8%	-0.2%	?	>76.9	>57
CS(=O)(=O)Nc1ccc(Nc2c3ccccc3nc3ccccc23)cc1	-6.6%[11.4 µM]	?	·	-8.8%[11.4 µM]	·	·
O=C(O)c1cc(-c2ccccc2)c(N2CCOCC2)s1	12.0%	-1.7%	1.0%	11.9%	>76.9	>57
Cc1ccc(Cl)cc1N1CCN(Cc2nnnn2Cc2ccco2)CC1	?	-2.3%	-2.0%	7.94µM*	>76.9	>57
O=C1c2cccc([N+](=O)[O-])c2C(=O)N1c1ncn[nH]1	1.6%[11.4 µM]	0.4%[11.5 µM]	-1.0%[11.5 µM]	-0.1%[11.4 µM]	·	·
CCC(C)(C)NC(=O)C(c1ccccc1F)N(Cc1ccco1)C(=O)Cn1nnc2ccccc21 (stereo unspecified)	?	2.2%	-2.8%	15.8µM*	·	>57
CC(C)(C)c1ccc(OCC2CO2)cc1 (stereo unspecified)	3.0%	-0.8%	-2.9%	21.4%	·	·
CCC(=O)N1CCc2cc(OC)c(OC)cc2C1COc1ccc(C(=O)OC)cc1 (stereo unspecified)	?	-1.7%	-7.2%	?	>76.9	>57
O=C(CSc1nnc(-c2ccc(Cl)cc2)n1Cc1ccco1)c1cccs1	?	-10.9%	-1.6%	15.8µM*	?	>57
CC(=O)N1[C@H](C)C=C[C@]1(Cc1ccccc1)C(=O)NCc1cc(F)cc(C(F)(F)F)c1	17.8%	-1.0%	2.8%	22.6%	·	·
OC[C@@H]1O[C@@H](n2cnc3c(Nc4ccccc4)ncnc32)[C@@H](O)[C@H]1O	?	-0.2%	4.2%	?	·	·
CCC(C)(C)NC(=O)C(c1ccc(C)o1)N(Cc1cccs1)C(=O)Cn1nnc2ccccc21 (stereo unspecified)	?	0.4%	-0.1%	15.8µM*	>76.9	>57
COc1ccc(NC(=O)Cn2nnc(-c3ccccc3NC(=O)c3cccs3)n2)cc1	25.1µM*	-0.3%	-0.4%	2.2%	>76.9	>57
NCCSCCc1ccccc1	6.6%[11.4 µM]	0.8%[11.5 µM]	-3.0%[11.5 µM]	4.2%[11.4 µM]	·	·
O=S(=O)(Nc1ccc(Cl)cc1Cl)c1cc(Cl)ccc1Cl	·	-2.4%	-4.7%	8.1%	·	·
CCOc1ccc2[nH]c(=O)c(CN(Cc3cccs3)Cc3nnnn3C(C)(C)CC)cc2c1	?	0.9%	-4.5%	20µM*	15.3*	>57
CCc1nnc(NC(=O)c2cccc(S(=O)(=O)N3CCN(c4ccccc4)CC3)c2)s1	-5.2%	0.6%	-5.8%	-4.2%	9.83*	>57
O=C1NC(c2cccs2)Nc2sc3c(c21)CCCC3 (stereo unspecified)	-2.9%	-0.3%	1.7%	3.4%	>76.9	2.89*
O=C(Nc1nc2ccccc2n1CCN1CCCCC1)c1ccco1	?	-2.3%	2.5%	-40.0%	>76.9	>57
CCOC(=O)[C@]1(CC(=O)O)CCCC1=O	0.2%[11.4 µM]	0.5%[11.5 µM]	0.3%[11.5 µM]	3.8%[11.4 µM]	·	·
COC(=O)[C@@]1(Cc2ccc(OC)cc2)[C@H]2c3cc(C(=O)N4CCCC4)n(Cc4cc(C)n(C)n4)c3C[C@H]2CN1C(=O)c1ccccc1	?	-2.3%	-5.7%	12.6µM*	·	·
CCOc1cc(CN2CCSCC2)ccc1O	?	1.3%	-0.3%	0.0316µM*	·	·
Clc1ccc(Cn2nnc(-c3ccc(CN4CCOCC4)cc3)n2)cc1	?	-2.3%	2.8%	31.6µM*	·	·
CCCCOc1ccc(-c2nnc(-c3ccncc3)o2)cc1	?	5.9%	0.6%	?	>76.9	5.57*
CCCN(CCC)C(C(=O)Nc1cccc(OC)c1)c1ccccc1 (stereo unspecified)	?	-1.0%	-0.9%	25.1µM*	>76.9	>57
SMILES	TSHR ag	Caspase-7 inhib	Casp1 inh	HEK293 cAMP ctrl	GBA activity	Bst PK mod
COc1cc(C2SCCCCCCCCCCSC(c3ccc(O)c(OC)c3)SCCCCCCCCCCS2)ccc1O (stereo unspecified)	·	-1.1%[11.5 µM]	0.0%[11.5 µM]	16.8%[11.4 µM]	·	·
COC(=O)c1ccc(OCC2c3cc(OC)c(OC)cc3CCN2C(=O)c2ccco2)cc1 (stereo unspecified)	31.6µM*	-3.5%	-1.1%	28.1%	>76.9	>57
CC(=O)C1=C(O)C=C(c2ccco2)CC1c1ccco1 (stereo unspecified)	?	-7.7%	-5.2%	15.8µM*	>76.9	>57
N#Cc1cccc(-c2cc(NCc3ccccc3)ncn2)c1	10.3%	-4.3%	-3.1%	25.1%	·	·
CN(c1ccc(C(=O)Nc2nccs2)cc1)S(=O)(=O)c1ccccc1	?	-1.0%	2.4%	31.6µM*	·	>57
Cc1ccc(C)n1-n1cnc2sc(-c3ccccc3)cc2c1=O	·	-7.3%	1.8%	15.7%	>76.9	>57
Cc1ccc(C)n1-n1c(C)nc2sc(-c3ccccc3)cc2c1=O	?	-2.1%	-3.2%	3.16µM*	·	·
COc1ccccc1C[C@@H](Cc1nc2ccccc2[nH]1)c1nc2ccccc2[nH]1	·	·	·	29.2%	·	·
CCCC(=O)Nc1ccc(-c2nc3cc(C)c(C)cc3o2)c(O)c1	3.7%	0.9%	-3.2%	7.9%	·	·
O=C(Nc1ccc(Nc2ccccc2)cc1)c1ccco1	-20.7%	-1.6%	-2.6%	-14.2%	3*	i
Cc1c(C)c(C)c(CC2(C)CSC2)c(CC2(C)CSC2)c1C	1.0%[11.4 µM]	-2.5%[11.5 µM]	0.0%[11.5 µM]	-1.5%[11.4 µM]	·	·
COC(=O)c1ccccc1NC(=O)COC(=O)c1cccnc1	2.9%	1.9%	-1.9%	12.2%	>76.9	>57
CCCCCn1c(CN(C)Cc2ccccc2)nc2c1c(=O)n(C)c(=O)n2C	?	-1.1%	1.1%	20µM*	>76.9	>57
CC(C)(CO[C@H]1C[C@H]2CC[C@@]1(C)C2(C)C)[N+](=O)[O-]	2.3%[11.4 µM]	-0.3%[11.5 µM]	-3.7%[11.5 µM]	-2.2%[11.4 µM]	·	·
CCOC(=O)c1cc2c(ccn2C)n1Cc1ccccc1C	?	-4.3%	-2.8%	25.1µM*	>76.9	>57
CCOc1ccccc1NC(=O)c1cc(Cl)ccc1NC(=O)c1ccco1	?	-4.5%	-3.6%	25.1µM*	>76.9	>57
CC(C)c1cccc2nc3c(c([Si](C)(C)C)c12)Cn1c-3cccc1=O	?	?	·	12.6µM*	·	·
O=C(c1csc2c1CCCC2)n1cccn1	31.6µM*	-1.3%	2.0%	6.3%	·	·
CCC/C=C(\CCC)C(NP(=O)(c1ccccc1)c1ccccc1)c1ccc(C(F)(F)F)cc1 (stereo unspecified)	?	1.3%	-0.9%	3.98µM*	·	·
COc1ccccc1-c1nn2c(C3COc4ccccc4O3)nnc2s1 (stereo unspecified)	?	-3.4%	-9.0%	25.1µM*	>76.9	>57
COC(=O)/C=C\c1cc(O)ccc1O	-1.6%	-6.4%	-7.0%	-3.0%	·	·
CC1CCCCN1CCNc1nc(=S)[nH]c2ccccc12 (stereo unspecified)	12.4%	-0.4%	-0.5%	9.6%	·	>57
COc1ccc(NC(=O)CSc2nnc(-c3ccccc3)n2Cc2ccco2)c(OC)c1	27.6%	-2.1%	-1.3%	21.8%	>76.9	>57

Bioassay records deposited in PubChem by National Center for Advancing Translational Sciences (NCATS).
